Source: PubChem (National Center for Advancing Translational Sciences (NCATS))
Lassa entry inh – qHTS for Inhibitors of binding or entry into cells for Lassa Virus | Lassa virus pseudotype entry inhibition, cell reporter | Potency, µM (doses to about 37.9 µM), actives largely listed as inhibitors | 300,000 tested, 1.2% active | AID 540256, 2011; calls by dose curve; tested in HEK293 cells; further: nearly all actives have a fitted effect of over 50% in size
Sm TGR inh – qHTS Assay for the Inhibitors of Schistosoma Mansoni Peroxiredoxins; Schistosoma mansoni thioredoxin glutathione reductase (TGR), Q962Y6; Potency, µM (highest dose often 114 µM), hits mostly inhibitors; 360,000 tested, 3% active; AID 485364, 2010; purified TGR, DTNB reduction, TNB absorbance 405 nm; further: nearly all actives have a fitted effect of over 60% in size
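First, TGR (20 nM dispensed) and NADPH were mixed with compound. Second, a 15 min room-temperature incubation followed. Third, further NADPH and then DTNB were added to start the reaction. Finally, TNB absorbance was monitored kinetically.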
MARV entry inh – qHTS for inhibitors of binding or entry into cells for Marburg Virus; Marburg virus pseudotyped entry inhibition, cell reporter; Potency, µM (top dose mostly 37.8 µM), hits mostly inhibitors; 300,000 tested, 1.8% active; AID 540276, 2011; calls by dose curve; tested in HEK293 cells
HCV inhibitor – qHTS Assay for Inhibitors of Hepatitis C Virus (HCV). AID 651820, 2012. Huh7.5.1 HCVcc-Cre infection, luciferase reporter, 44 h. 340,000 tested, 3.4% active. Potency, µM (series often up to 41.8 µM), actives largely listed as inhibitors
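A cell-based infection assay in which seeded cells (1,000 per well) receive test compound after 4 h, are inoculated with HCVcc-Cre at approximately 0.5 moi, and are incubated 44 h before luminescence detection.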
FMDV antiviral – High Throughput Screening for Foot and Mouth Disease Virus Antivirals; FMDV antiviral cell-based qHTS; Potency, µM (highest dose often 57.9 µM), actives largely listed as inhibitors; 410,000 tested, 1.2% active; AID 1159524, 2015; calls by dose curve; tested in HEK293T cells; further: read-out not given here; nearly all actives have a fitted effect of over 45% in size
RE007 growth inh – qHTS Assay for Inhibitors of the HIV-1 protein Vpr | Potency, µM (top dose mostly 92.2 µM), usual class: inhibitors | 360,000 tested, 0.21% active | S. pombe RE007 Vpr strain, BacTiter-Glo ATP luminescence, 24 h; active means well fitted falling curve with a large enough effect; inconclusive means small, poorly fitted or top-dose-only effect; inactive means no such curve, though single readings can be large or run the other way; further: nearly all actives have a fitted effect of over 50% in size
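Fission yeast RE007 carrying one integrated HIV-1 vpr copy, seeded at OD 0.01 in PMG+AL medium with 23 nL pinned compound. Grown 24 h at 30 degrees; viability read by BacTiter-Glo luminescence after 5 min.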
A number is an active result; i = inactive; ? = inconclusive; nt = no result shown; [ ] = dose if it differs, or a comment. Hits are enriched below; roughly 7.2% of the tested compounds scored in any of these assays. Unless noted, the call rests on the fitted dose curve; in most records, active means well fitted curve in the direction sought with a large enough effect; inconclusive means small, poorly fitted or top-dose-only effect, or another doubt; inactive means no such curve, though single readings can be large; an effect the other way counts as inactive or inconclusive.

SMILES	Lassa entry inh	Sm TGR inh	MARV entry inh	HCV inhibitor	FMDV antiviral	RE007 growth inh
COc1ccc(CNC(=O)CN2CCC(C(=O)c3ccc(OC)cc3)CC2)cc1	?	i	i	12.6µM	?	i
CCc1ccc(N2C(=O)NC(=O)/C(=C\C=C\c3ccco3)C2=O)cc1	nt	11µM	nt	?	25µM	i
CCN1C(=O)/C(=C\c2nc3ccccc3c(=O)n2CC)c2ccccc21	i	i	?	i	25µM	i
CC(=O)c1cccc(NC(=O)c2cc(-c3ccco3)nc3ccccc23)c1	i	25.1µM	?	i	i	i
COc1ccc(N2CCN(C(=O)c3ccc4nc(N5CCC(C)CC5)sc4c3)CC2)cc1	?	i	i	nt	i	nt
CCCCNc1c(-c2ccc(-c3cccc(Cl)c3)cc2)nc2ccccn12	nt	i	nt	?	i	?
O=C(CCC(=O)c1ccc(F)cc1)OC1CCOC1=O (centres undefined)	i	50.1µM	i	i	i	i
CC(=O)OCC1=C(C(=O)O)N2C(=O)C(NC(=O)CC(C)c3ccccc3)C2SC1 (centres undefined)	nt	28µM	nt	i	i	i
CC(C)=CCOc1ccc([C@@H]2COc3c(ccc4c3C=CC(C)(C)O4)C2)c(O)c1	nt	nt	nt	4.5µM	?	i
Cc1cccc(-n2ncc3c2CCCC3NC(=O)c2ccncc2)c1C (centres undefined)	nt	nt	nt	nt	?	i
CCN1CCN(c2ccc(S(=O)(=O)N3CCCCC3)cc2NC(=O)c2ccc([N+](=O)[O-])o2)CC1	?	i	?	3.55µM	i	i
C=CCOC(=O)C(C(=O)CC)C(NC(=O)OC)c1ccc(F)cc1 (centres undefined)	nt	nt	i	nt	nt	nt
Cc1cccc(C(=O)N2CCc3cc(CNC(=O)c4ccco4)ccc32)c1	i	i	nt	nt	28µM	nt
COc1cccc2cc(-c3cn4c(n3)sc3cc(F)ccc34)c(=O)oc12	?	i	nt	nt	i	nt
CCN(CC)CCNc1ccc(CO)c2oc3cc(Cl)ccc3c(=O)c12	nt	nt	nt	nt	i	i
CN(/N=C\c1ccc(O)c(O)c1)c1nc(-c2ccccc2)cc(-c2ccccc2)n1	?	i	?	11µM	i	i
CCOc1ccccc1NC(=O)CSc1nnc(-c2ccco2)n1Cc1ccco1	i	50µM	i	?	i	i
CCCCNc1cc(C)nc(NCc2ccccc2)n1	11µM	i	11µM	?	?	i
COC(=O)c1ccc(OCC(O)CN2C(=O)c3ccccc3C2=O)cc1 (centres undefined)	nt	i	nt	i	i	i
COc1ccc(NS(=O)(=O)c2c(F)cc(F)c(Cl)c2F)cc1S(=O)(=O)N1CCCCC1	i	i	i	i	i	i
CCc1ccc(C(C)NC(=O)/C(C#N)=C\c2cn[nH]c2-c2ccccc2)cc1 (centres undefined)	?	i	?	i	?	i
CCc1cccc(C)c1NC(=S)NCCc1c(C)[nH]c2ccc(C)cc12	?	i	?	35µM	i	i
Oc1cc(NCc2ccccc2)cc2cccnc12	nt	i	nt	nt	nt	nt
CC(C)[C@@H](CO[Si](C)(C)C(C)(C)C)N1CC=CS1(=O)=O	i	nt	nt	nt	nt	nt
O=C(CSc1nnc(Cn2nnc3ccccc32)o1)Nc1cccc(Cl)c1	i	i	i	i	i	i
SMILES	Lassa entry inh	Sm TGR inh	MARV entry inh	HCV inhibitor	FMDV antiviral	RE007 growth inh
CCOCCCNC(=O)C(c1ccccc1)N1Cc2ccccc2C1=O (centres undefined)	i	i	nt	nt	i	nt
O=S1(=O)CCN(C2CCCCCCC2)CC1	nt	nt	nt	nt	i	i
Cc1ccc(C(=O)COC(=O)c2cccs2)cc1	i	i	?	i	22µM	i
CCCCn1c(=O)[nH]c(=O)c2c1nc(-c1ccccn1)n2CC	?	i	i	i	i	i
Cc1ccccc1CN1C(=O)c2ccccc2Sc2ccc(C(=O)NCc3ccccc3)cc21	?	i	nt	nt	i	nt
COc1ccc(F)cc1S(=O)(=O)NCCc1sc2nc(-c3ccc(F)cc3)nn2c1C	i	i	nt	nt	i	nt
Cc1ccccc1C1=CCN(c2ncc(NC(=O)c3ccc(Cl)cc3)cc2C(=O)O)CC1	i	39.8µM	nt	nt	i	nt
COc1ccc(OCC(=O)Nc2nccs2)cc1	?	i	?	i	i	i
O=C(c1cnn2c(C(F)F)cc(C3CC3)nc12)N1CCc2ccccc2C1	?	i	?	8.91µM	?	i
O=C(Cn1nc(-c2ccco2)ccc1=O)Nc1ccc(Br)cc1	nt	?	nt	i	i	i
N#CC1C(=O)N=C(SCC(=O)c2ccc(Br)cc2)N=C1c1cccs1 (centres undefined)	nt	nt	i	nt	nt	nt
CCc1ccc(C(=O)COC(=O)c2cc([N+](=O)[O-])ccc2N2CCOCC2)cc1	?	i	3.2µM	1µM	i	i
CCOC(=O)c1cnc(SCC(=O)Nc2cc(OC)ccc2OC)nc1N	i	i	?	6.3µM	14µM	i
Cc1cc(NC(=O)c2cnn3c(C(F)F)cc(-c4ccccc4)nc23)no1	i	i	?	?	i	i
CCCOc1ccc(C(=O)Nc2ccc(S(=O)(=O)N3C[C@@H]4C[C@@H](C3)c3cccc(=O)n3C4)cc2)cc1	nt	i	i	3.2µM	i	i
CCN(CC)CCNC(=O)c1cc(S(=O)(=O)N2CCc3ccccc32)cn1C	nt	i	nt	i	i	i
CCOC(=O)c1c(C)n(S(=O)(=O)c2ccc(C)cc2)c2ccc(NS(=O)(=O)c3ccc(C)cc3)cc12	6.3µM	i	i	nt	i	nt
C/C(=N\N1CCN(Cc2ccc(Cl)cc2)CC1)c1ccc([N+](=O)[O-])cc1	i	i	?	11µM	?	i
CC(C)OC(=O)c1c(-c2ccccc2)c(-c2ccccc2)nn(C)c1=O	i	i	i	nt	?	nt
COc1ccc(C(=O)Nc2ccc(S(=O)(=O)N3CCc4ccccc43)cc2)cc1	13µM	nt	?	11µM	?	i
